From PubChem
Sampled rows, rich in hits. Any-hit rate of the full collection: about 12%.
G9a block – blocks human histone lysine methyltransferase G9a. G9a H3K9 monomethylation, AlphaScreen, 2 h. Potency, µM (series often up to 102 µM), for the others: top-dose activity, negative = inhibition, actives largely listed as inhibitors. actives 8.8% (n = 350,000). AID 504332; further: on the % scale 0 is the no-effect control and ±100 the full control effect; nearly all actives have a fitted effect of over 75% in size
Target sequence (Q96KQ7 913-1193 limits assumed): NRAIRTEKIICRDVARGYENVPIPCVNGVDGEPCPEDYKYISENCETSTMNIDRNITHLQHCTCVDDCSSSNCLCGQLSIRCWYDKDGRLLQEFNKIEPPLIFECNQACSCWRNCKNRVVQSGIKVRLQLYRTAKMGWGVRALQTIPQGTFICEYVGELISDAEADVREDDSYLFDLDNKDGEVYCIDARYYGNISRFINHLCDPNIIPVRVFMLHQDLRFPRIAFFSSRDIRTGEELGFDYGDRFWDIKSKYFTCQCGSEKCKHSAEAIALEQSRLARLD
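Signal arises when biotinylated H3K9 peptide, once monomethylated, bridges streptavidin donor and antibody-captured acceptor beads. Enzyme at 20 nM was preincubated 15 min with test compounds; peptide 500 nM and SAM 20 uM then reacted for 2 h.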
HP1b chromo inh – blocks HP1-beta chromodomain binding to methylated histone tails; P83916; AlphaScreen HP1-beta / biotin-H3K9me3 peptide binding; Potency, µM (titrated, usually from 114 µM), for the others: at the highest dose activity change, negative = inhibition, hits mostly inhibitors; actives 0.56% (n = 390,000); further: nearly all actives have a fitted effect of over 70% in size
Target sequence (P83916 whole entry, looked up): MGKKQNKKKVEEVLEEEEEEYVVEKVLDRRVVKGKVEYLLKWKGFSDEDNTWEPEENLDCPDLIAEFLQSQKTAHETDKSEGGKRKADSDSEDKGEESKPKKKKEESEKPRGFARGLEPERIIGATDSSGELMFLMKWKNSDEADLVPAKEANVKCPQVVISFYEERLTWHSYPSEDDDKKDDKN
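AlphaScreen: HP1-beta (50 nM) preformed 30 min with biotin-H3(1-18)K9me3 peptide (50 nM) in PBS pH 7.4, 0.01% Tween-20. Compound added for 30 min at RT, then streptavidin donor/nickel chelate acceptor beads (10 ug/mL) for 30 min.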
BAZ2B inh – blocks human BAZ2B | Q9UIF8 | Potency, µM (highest dose often 114 µM), inactives show at the top dose activity change, negative = inhibition, usual class: inhibitors | AlphaScreen BAZ2B-H3K14Ac peptide displacement | AID 504333 | actives 4.4% (n = 360,000); further: on the % scale 0 is the no-effect control and ±100 the full control effect; nearly all actives have a fitted effect of over 60% in size
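Multi-concentration screen (max 110 uM) measuring displacement of acetylated histone H3 peptide from BAZ2B by AlphaScreen, using 50 nM protein, 50 nM peptide and 10 ug/mL streptavidin donor plus Ni-chelate acceptor beads.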
Sfp PPTase inh – inhibitors of Bacillus subtilis Sfp phosphopantetheinyl transferase. actives 3.5% (n = 310,000). Potency, µM, without a hit: largest response in the series, negative = inhibition, hits mostly inhibitors. Q9F4F7. Biochemical Sfp PPTase activity, qHTS;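 further: the enzyme is Sfp with the accession as filed and its product quenches rhodamine fluorescence; 0% = enzyme reaction without inhibitor and -100% = no enzyme wells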
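Compounds were incubated with enzyme (final 15 nM) for 15 min at room temperature before substrate addition started the reaction. Fluorescence at 525 nm excitation, 598 nm emission was recorded immediately and after 30 minutes.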
JMJD2A Tudor – JMJD2A Tudor domain (human) inhibition; AlphaScreen JMJD2A-Tudor / H3K4me3 peptide binding; Potency, µM (titrated, usually from 114 µM), for inactives: at the top dose activity change, negative = inhibition, hits mostly inhibitors; O75164; actives 4.4% (n = 390,000); further: on the % scale 0 is the no-effect control and ±100 the full control effect; nearly all actives have a fitted effect of over 50% in size
An asterisk follows results filed as active; u = inconclusive; x = no result given; ! = a repeat was not active; [ ] = dose if it differs, or a comment. The call rests on the fitted dose curve; in most records, active means well fitted curve in the direction sought with a large enough effect; inconclusive means small, poorly fitted or top-dose-only effect, or another doubt; inactive means no such curve, though single readings can be large; an effect the other way counts as inactive or inconclusive. Potency means the concentration at half of the fitted maximal effect.

SMILES	G9a block	HP1b chromo inh	BAZ2B inh	Sfp PPTase inh	JMJD2A Tudor
Cc1c(-n2cccc2C=O)cccc1[N+](=O)[O-]	u	26%	-20%	18%	-12%
CN(C)c1ccc(C(=O)/C=C/c2ccccc2)cc1	2%	34%	0%	-28%	-5%
COc1ccc(N2CCN(C(=O)CN(Cc3ccc(Cl)cc3)S(C)(=O)=O)CC2)cc1	79µM*	-21%	u	5%	u
Cc1cc(=O)[nH]c(N/N=C/c2ccc(N(C)C)cc2)n1	-1%	-8%	-19%	u	25µM*
COc1ccccc1NC(=S)N(Cc1ccco1)Cc1cc2cc(C)cc(C)c2[nH]c1=O	-11%[59 µM]	27%	-9%	11%	-1%
COC1OC(COC(=O)c2ccccc2)C(OC(=O)c2ccccc2)C1OC(=O)c1ccccc1 (stereo not given)	6%[2.33 µM]	39%	12%	-1%	5%
CCOC(=O)N(C)c1ccc(C(O)(C(F)(F)F)C(F)(F)F)cc1	-3%[12.7 µM]	32%	7%	18%	3%
O=C(N/N=C/c1ccc2c(c1)OCO2)c1ccccn1	54%[59 µM]	18%	-26%	79µM*	-7%
COC(=O)CSc1nnc(-c2sc3cc(OC)ccc3c2Cl)n1C	6.3µM*	27%	-20%	3%	9%[57.1 µM]
C/[N+]([O-])=C\c1coc2ccccc2c1=O	4%	10%	1%	17%	13%
Nc1nc(-c2ccc(Cl)c(Cl)c2)c(-c2ccncc2)s1	x	x	x	22µM*	x
CC(C(=O)Nc1sc2c(c1C#N)CCCCC2)N1C(=O)c2ccccc2C1=O (stereo not given)	3.2µM*	1%	u	u	-33%
NS(=O)(=O)c1ccc(N/C=C\C(=O)c2ccc3ccccc3c2)cc1	8.9µM*	27%	u	-5%	-25%
O=C1NC(=Nc2ccccc2)CS1	3%[12.7 µM]	16%	3%	-1%	-5%
COc1cc(C2C3=C(CC(C)(C)CC3=O)Nc3ccccc3N2C(C)=O)cc(OC)c1OC (stereo not given)	x	14%	16%	1%	-4%
COc1ccc(C(=O)N/C(=C\c2ccco2)C(=O)NCc2cccnc2)cc1	u	16%	-3%	u	-6%
Cc1cccc(C)c1NC(=O)CSc1ncnc2nc[nH]c12	-41%	40%	2%	7%	-21%
CCSc1nc2ccc(N3C(=O)C4C5C=CC(C5)C4C3=O)cc2s1 (stereo not given)	11µM*	-4%	3%	4%	-13%[57.1 µM]
O=C(/C=C/c1ccco1)NC1=NCCS1	u	14%	3%	0%	u
C[N+]1(C)CCC(=C2c3ccccc3CC(=O)c3sccc32)CC1	6.3µM*	21%	7.1µM*	6%	-22%
Cc1cc(SCC(=O)NC(=O)NCc2ccco2)nc2ccccc12	u	24%	-11%	25µM*	-18%
Clc1ccccc1N1CCN(Cc2ccc(Br)o2)CC1	x	-11%	x	x	25µM*
Cc1cccc(NS(=O)(=O)c2ccc(C)c(C(=O)NCC(c3ccco3)N3CCCCC3)c2)c1 (stereo not given)	u	8%	-3%	x	-26%
COc1cc(C(Nc2ccc3c(c2)OCO3)C(=O)NC2CCCCC2)cc(OC)c1OC (stereo not given)	2.8µM*	-31%	40µM*	13µM*	u
CCC(C)(C)NC(=O)C(c1ccc(OC)cc1)N(C(=O)CCC(=O)Nc1cc(C)on1)c1ccc(OC)c(OC)c1 (stereo not given)	19%	2%	4%	2%	-16%
SMILES	G9a block	HP1b chromo inh	BAZ2B inh	Sfp PPTase inh	JMJD2A Tudor
O=C(NCc1ccccc1)C1CCN(c2nc(-c3ccccc3)nc3c2CCC3)CC1	24%	33%	-5%	u	-12%
Cc1cc(C(=O)OCC(=O)Nc2c(F)cccc2F)c(C)n1-c1ccccc1	-14%	u	u	17%	20µM*
CC(C)(C)OC(=O)N1CCN(C(=O)c2[nH]cnc2C(=O)NCC(=O)OCc2ccccc2)CC1	71µM*	27%	-1%	19%	-19%
COc1ccccc1C1C2=C(CC(C)(C)CC2=O)Nc2nnnn21 (stereo not given)	28µM*	9%	-28%	6%	-14%
Cc1c(Cl)cccc1NS(=O)(=O)c1ccc2c(c1)C1C=CCC1C(c1ccc(C(=O)O)cc1)N2 (stereo not given)	2.8µM*	50µM*	45µM*	u	56µM*
c1ccc(CNc2nc(NCc3ccccc3)c3ccccc3n2)cc1	u	3%	u	14µM*	-34%
CN(CCOc1ccc(Cl)cc1)C(=O)c1cc(-c2ccco2)nc2ccccc12	-42%[12.7 µM]	-6%	-31%	x	-22%
CCc1ccc(C(C)NC(=O)Cc2ccc(F)cc2)cc1 (stereo not given)	-9%	29%	-6%	11%	-10%
Cc1c(CC(=O)O)c(=O)oc2c(C)c(OCc3ccccc3Br)ccc12	-10%	27%	50µM*	2%	u
Cc1ccccc1OCCCCN1CCCCC1	6%[59 µM]	43%	-3%	15%	-7%
COc1cc(NC(=O)c2cc([N+](=O)[O-])ccc2N2CCOCC2)ccc1NC(=O)c1ccco1	x	-1%	71µM*	-12%	-29%
COc1ccccc1N1C(=O)c2cccc3c(N(C)CCO)ccc(c23)C1=O	11%	61%	4%	9%	12%
O=[N+]([O-])c1ccc(SCc2c(F)cccc2Cl)nc1	x	-21%	u	-21%	56µM*
O=C1CC(c2ccco2)CC2=C1C(c1cccnc1)n1nc(C(F)(F)F)nc1N2 (stereo not given)	x	-14%	x	x	u
CC1(C)CC(=O)c2cc(C(=O)NC3CCSC3=O)c(=O)n(-c3ccccc3)c2C1 (stereo not given)	u	30%	11%	1%	-8%
N#Cc1ccc(-c2nnnn2-c2ccc3c(c2)OCO3)cc1	u	27%	-25%	-6%	-11%
NS(=O)(=O)c1ccc(CCNC(=O)CSc2ccc(Cl)cc2)cc1	16%	39%	-3%	5%	-12%
CCc1nc(Nc2ccccc2OC)c2oc3ccccc3c2n1	50µM*	56%	-3%	-21%	4%
CCCCNCCOCCOc1ccccc1-c1ccccc1	u	u	u	-6%	1.4µM*
COc1ccc(CCC(=O)NCc2ccccc2OC)cc1	8%	56%	2%	22%	-5%
CC(=O)Nc1ccc(-c2csc(NCCc3ccccc3)n2)cc1	x	7%	-9%	-21%	-28%
Oc1c(/C=C/C=C/C=Nc2ccccc2)sc(=S)n1Cc1ccccc1	2.2µM*	u	u	u	u
COc1ccc(OC)c(NC(=O)CSc2nccn2Cc2ccco2)c1	50µM*	-3%	-36%	13%	-33%
COc1ccc(-c2coc3cc(OC(C)=O)ccc3c2=S)cc1	x	u	x	x	45µM*
O=C(COC(=O)C1CC(O)CN1S(=O)(=O)c1ccc(Cl)cc1)c1ccccc1 (stereo not given)	-2%	23%	-3%	u	-12%
CCOc1ccc(CCNC(=O)c2ccc(Cl)c(S(=O)(=O)N3CCOCC3)c2)cc1OCC	56µM*	u	56µM*	x	u
COc1ccc(Cl)cc1NC(=O)c1cc(S(=O)(=O)N2CCC(C)CC2)cn1C	-2%[59 µM]	16%[57 µM]	0%	x	-14%
